Assay results reported in PubChem BioAssay AID1159580 (chemical genetic matrix, 2015).
Several values for one entry are separate records, joined by “and”; a condition that tells them apart may be missing. Equal values may be shown once. About 2,000 (36%) of roughly 5,500 compounds were called active. Inconclusive results (about 18%) are left out. Some of the results follow. A number with no mark means an inactive call. Rule as the data show it: active = normalized growth mostly below about 0.91 (no sharp cut-off); inconclusive = no clear call, values can overlap the other calls; inactive = mostly above about 0.92.

Experiment: chemical genetic growth profiling, strain panel (AID 1159580);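 also: tested at 20 µM; growth read once vehicle control cultures reached saturation at 30 °C; 1 = growth at the plate median or of vehicle wells; lower values mean less growth of the strain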
Conditions: S. cerevisiae deletion strains, growth OD

Structure (SMILES): COC(=O)c1c(C)cc(OC)cc1O
- normalized growth (locus YAL013W, strain DEP1, active compounds read low): 1.02
- normalized growth (locus YAL021C, strain ccr4, active compounds read low): 1.02
- normalized growth (locus YAL026C, strain drs2, active compounds read low): 0.984
- normalized growth (locus YAL030W, strain snc1, active compounds read low): 0.971
- normalized growth (locus YBL061C, strain skt5, active compounds read low): 0.988
- normalized growth (locus YBR009C, strain hhf1, active compounds read low): 0.978
- normalized growth (locus YBR021W, strain FUR4, active compounds read low): 1.02
- normalized growth (locus YBR023C, strain chs3, active compounds read low): 0.973
- normalized growth (locus YBR171W, strain sec66, active compounds read low): 0.961
- normalized growth (locus YBR229C, strain ROT2, active compounds read low): 0.996
- normalized growth (locus YBR231C, strain swc5, active compounds read low): 0.978
- normalized growth (locus YBR279W, strain paf1, active compounds read low): 0.988
- normalized growth (locus YCL011C, strain gbp2, active compounds read low): 0.969
- normalized growth (locus YCL016C, strain dcc1, active compounds read low): 0.966
- normalized growth (locus YCL029C, strain bik1, active compounds read low): 0.976
- normalized growth (locus YCL069W, strain vba3, active compounds read low): 0.989
- normalized growth (locus YCR088W, strain abp1, active compounds read low): 0.971
- normalized growth (locus YDL005C, strain med2, active compounds read low): 0.985
- normalized growth (locus YDL035C, strain GPR1, active compounds read low): 1
- normalized growth (locus YDL040C, strain nat1, active compounds read low): 0.98
- normalized growth (locus YDL074C, strain BRE1, active compounds read low): 1.02
- normalized growth (locus YDL101C, strain DUN1, active compounds read low): 1
- normalized growth (locus YDL134C, strain PPH21, active compounds read low): 1
- normalized growth (locus YDL185W, strain tfp1, active compounds read low): 0.987
- normalized growth (locus YDL192W, strain arf1, active compounds read low): 0.985
- normalized growth (locus YDR001C, strain nth1, active compounds read low): 0.983
- normalized growth (locus YDR069C, strain doa4, active compounds read low): 0.98
- normalized growth (locus YDR101C, strain arx1, active compounds read low): 0.954
- normalized growth (locus YDR137W, strain rgp1, active compounds read low): 1.01
- normalized growth (locus YDR150W, strain NUM1, active compounds read low): 0.989
- normalized growth (locus YDR159W, strain sac3, active compounds read low): 0.953
- normalized growth (locus YDR162C, strain NBP2, active compounds read low): 0.997
- normalized growth (locus YDR195W, strain ref2): 1.03
- normalized growth (locus YDR297W, strain sur2, active compounds read low): 0.984
- normalized growth (locus YDR318W, strain mcm21, active compounds read low): 0.962
- normalized growth (locus YDR334W, strain swr1, active compounds read low): 0.984
- normalized growth (locus YDR335W, strain msn5, active compounds read low): 0.994
- normalized growth (locus YDR388W, active compounds read low): 0.986
- normalized growth (locus YDR392W, strain spt3, active compounds read low): 0.913
- normalized growth (locus YDR502C, strain sam2, active compounds read low): 0.962
- normalized growth (locus YEL003W, strain gim4, active compounds read low): 0.975
- normalized growth (locus YEL037C, strain rad23, active compounds read low): 0.991
- normalized growth (locus YEL061C, strain CIN8 (second series), active compounds read low): 0.98
- normalized growth (locus YEL061C, strain CIN8, active compounds read low): 0.989
- normalized growth (locus YER015W, strain faa2, active compounds read low): 0.98
- normalized growth (locus YER016W, strain bim1, active compounds read low): 0.984
- normalized growth (locus YER110C, active compounds read low): 0.947
- normalized growth (locus YER111C, strain swi4, active compounds read low): 0.966
- normalized growth (locus YER155C, strain BEM2 (second series), active compounds read low): 0.858 (active)
- normalized growth (locus YER155C, strain BEM2, active compounds read low): 0.994
- normalized growth (locus YER167W, strain BCK2, active compounds read low): 0.993
- normalized growth (locus YFR010W, strain ubp6, active compounds read low): 0.992
- normalized growth (locus YGL078C, strain dbp3, active compounds read low): 0.993
- normalized growth (locus YGL086W, strain mad1, active compounds read low): 0.988
- normalized growth (locus YGL167C, strain pmr1, active compounds read low): 0.977
- normalized growth (locus YGL173C, strain kem1, active compounds read low): 0.971
- normalized growth (locus YGL227W, strain vid30, active compounds read low): 0.969
- normalized growth (locus YGL240W, strain doc1, active compounds read low): 0.938
- normalized growth (locus YGL248W, strain PDE1, active compounds read low): 0.997
- normalized growth (locus YGL253W, strain hxk2, active compounds read low): 0.979
- normalized growth (locus YGR078C, strain PAC10, active compounds read low): 0.984
- normalized growth (locus YGR135W, strain pre9, active compounds read low): 0.962
- normalized growth (locus YGR229C, strain SMI1, active compounds read low): 1.03
- normalized growth (locus YGR252W, strain gcn5, active compounds read low): 1.02
- normalized growth (locus YHR013C, strain ard1, active compounds read low): 1.02
- normalized growth (locus YHR027C, strain rpn1, active compounds read low): 0.997
- normalized growth (locus YHR030C, strain SLT2, active compounds read low): 0.993 and 1.04
- normalized growth (locus YHR079C, strain IRE1 (second series), active compounds read low): 0.961
- normalized growth (locus YHR079C, strain IRE1, active compounds read low): 1.02
- normalized growth (locus YHR094C, strain hxt1, active compounds read low): 0.99
- normalized growth (locus YHR129C, strain ARP1, active compounds read low): 0.999
- normalized growth (locus YHR142W, strain chs7, active compounds read low): 0.954
- normalized growth (locus YHR200W, strain rpn10, active compounds read low): 0.965
- normalized growth (locus YIL066C, strain RNR3, active compounds read low): 1
- normalized growth (locus YIL073C, strain SPO22, active compounds read low): 0.991
- normalized growth (locus YIL125W, strain kgd1, active compounds read low): 0.984
- normalized growth (locus YIR030C, strain dcg1, active compounds read low): 0.972
- normalized growth (locus YJL092W, strain hpr5, active compounds read low): 0.978
- normalized growth (locus YJL095W, strain BCK1 (second series), active compounds read low): 0.996
- normalized growth (locus YJL095W, strain BCK1, active compounds read low): 0.971 and 1.02
- normalized growth (locus YJL115W, strain asf1, active compounds read low): 0.987
- normalized growth (locus YJL129C, strain trk1, active compounds read low): 0.965
- normalized growth (locus YJL134W, strain LCB3, active compounds read low): 0.999
- normalized growth (locus YJL154C, strain vps35, active compounds read low): 0.98
- normalized growth (locus YJL164C, strain tpk1, active compounds read low): 0.969
- normalized growth (locus YJL166W, strain qcr8, active compounds read low): 0.972
- normalized growth (locus YJL168C, strain set2, active compounds read low): 0.986
- normalized growth (locus YJL187C, strain SWE1 (second series), active compounds read low): 0.998
- normalized growth (locus YJL187C, strain SWE1, active compounds read low): 0.982
- normalized growth (locus YJR043C, strain POL32, active compounds read low): 0.966
- normalized growth (locus YJR066W, strain TOR1, active compounds read low): 0.965
